Reference: PubChem BioAssay AID1159580 (chemical genetic matrix, 2015)
The whole screen tested about 5,500 compounds, of which about 2,000 (36%) were called active. Inconclusive results (about 18%) are left out. No stated cut-off is given here; in the data, active means normalized growth mostly below about 0.91 (no sharp cut-off); inconclusive means no clear call, values can overlap the other calls; inactive means mostly above about 0.92. This is one part of the list.

Assay: chemical genetic growth profiling, strain panel (AID 1159580);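 further: tested at 20 µM; growth read once vehicle control cultures reached saturation at 30 °C; 1 = growth at the plate median or of vehicle wells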
Details: growth OD

Measured: normalized growth

O=C(O)c1ccccc1OP(=O)(O)O
inactive: S. cerevisiae deletion strains, locus YJR066W, strain TOR1, stronger effect = lower value 0.875 | S. cerevisiae deletion strains, locus YKL009W, strain mrt4, stronger effect = lower value 0.997 | S. cerevisiae deletion strains, locus YKL068W, stronger effect = lower value 0.988 | S. cerevisiae deletion strains, locus YKL085W, strain MDH1 (second series), stronger effect = lower value 0.986 | S. cerevisiae deletion strains, locus YKL085W, strain MDH1, stronger effect = lower value 0.986 | S. cerevisiae deletion strains, locus YKL160W, strain elf1, stronger effect = lower value 0.981 | S. cerevisiae deletion strains, locus YKL190W, strain CNB1, stronger effect = lower value 1 | S. cerevisiae deletion strains, locus YKR001C, strain vps1, stronger effect = lower value 0.984 | S. cerevisiae deletion strains, locus YKR026C, strain gcn3, stronger effect = lower value 1.01 | S. cerevisiae deletion strains, locus YKR091W, strain srl3, stronger effect = lower value 1 | S. cerevisiae deletion strains, locus YLL001W, strain dnm1, stronger effect = lower value 1.03 | S. cerevisiae deletion strains, locus YLL026W, stronger effect = lower value 1 | S. cerevisiae deletion strains, locus YLL041C, strain sdh2, stronger effect = lower value 0.992 | S. cerevisiae deletion strains, locus YLR027C, strain aat2, stronger effect = lower value 1 | S. cerevisiae deletion strains, locus YLR039C, strain RIC1, stronger effect = lower value 1.01 | S. cerevisiae deletion strains, locus YLR058C, strain SHM2, stronger effect = lower value 1.02 | S. cerevisiae deletion strains, locus YLR102C, strain apc9, stronger effect = lower value 0.992 | S. cerevisiae deletion strains, locus YLR113W, strain HOG1, stronger effect = lower value 0.967 | S. cerevisiae deletion strains, locus YLR221C, strain rsa3, stronger effect = lower value 0.995 | S. cerevisiae deletion strains, locus YLR258W, strain gsy2, stronger effect = lower value 1.02 | S. cerevisiae deletion strains, locus YLR262C, strain YPT6 (second series), stronger effect = lower value 0.995 | S. cerevisiae deletion strains, locus YLR262C, strain YPT6, stronger effect = lower value 1.05 | S. cerevisiae deletion strains, locus YLR268W, strain sec22, stronger effect = lower value 1.01 | S. cerevisiae deletion strains, locus YLR320W, strain mms22, stronger effect = lower value 1.02 | S. cerevisiae deletion strains, locus YLR330W, strain CHS5, stronger effect = lower value 1.01 | S. cerevisiae deletion strains, locus YLR342W, strain FKS1 (second series), stronger effect = lower value 1 | S. cerevisiae deletion strains, locus YLR342W, strain FKS1, stronger effect = lower value 1 | S. cerevisiae deletion strains, locus YLR357W, strain rsc2, stronger effect = lower value 1.03 | S. cerevisiae deletion strains, locus YLR370C, strain arc18, stronger effect = lower value 1.01 | S. cerevisiae deletion strains, locus YLR371W, strain rom2, stronger effect = lower value 0.987 | S. cerevisiae deletion strains, locus YLR384C, strain iki3, stronger effect = lower value 1.01 | S. cerevisiae deletion strains, locus YLR418C, strain cdc73, stronger effect = lower value 0.994 | S. cerevisiae deletion strains, locus YML016C, strain PPZ1, stronger effect = lower value 1.01 | S. cerevisiae deletion strains, locus YML032C, strain rad52, stronger effect = lower value 0.997 | S. cerevisiae deletion strains, locus YML120C, strain ndi1, stronger effect = lower value 1 | S. cerevisiae deletion strains, locus YML124C, strain tub3, stronger effect = lower value 0.996 | S. cerevisiae deletion strains, locus YMR058W, strain fet3, stronger effect = lower value 1.01 | S. cerevisiae deletion strains, locus YMR078C, strain ctf18, stronger effect = lower value 0.988 | S. cerevisiae deletion strains, locus YMR125W, strain sto1, stronger effect = lower value 1.02 | S. cerevisiae deletion strains, locus YMR129W, stronger effect = lower value 1 | S. cerevisiae deletion strains, locus YMR205C, strain PFK2, stronger effect = lower value 1.03 | S. cerevisiae deletion strains, locus YMR223W, strain ubp8, stronger effect = lower value 0.993 | S. cerevisiae deletion strains, locus YMR231W, strain pep5, stronger effect = lower value 1 | S. cerevisiae deletion strains, locus YMR263W, strain SAP30, stronger effect = lower value 1.02 | S. cerevisiae deletion strains, locus YMR307W, strain GAS1, stronger effect = lower value 1 | S. cerevisiae deletion strains, locus YNL067W, strain RPL9B, stronger effect = lower value 1.01 | S. cerevisiae deletion strains, locus YNL071W, strain lat1, stronger effect = lower value 1.01 | S. cerevisiae deletion strains, locus YNL183C, strain NPR1, stronger effect = lower value 0.872 | S. cerevisiae deletion strains, locus YNL209W, strain ssb2, stronger effect = lower value 1 | S. cerevisiae deletion strains, locus YNL233W, strain BNI4, stronger effect = lower value 1.02 | S. cerevisiae deletion strains, locus YNL248C, strain rpa49, stronger effect = lower value 0.971 | S. cerevisiae deletion strains, locus YNL250W, strain rad50, stronger effect = lower value 0.983 | S. cerevisiae deletion strains, locus YNL271C, strain bni1, stronger effect = lower value 0.981 | S. cerevisiae deletion strains, locus YNL298W, strain CLA4, stronger effect = lower value 0.982 | S. cerevisiae deletion strains, locus YNL307C, strain MCK1, stronger effect = lower value 0.986 | S. cerevisiae deletion strains, locus YNL322C, strain KRE1 (second series), stronger effect = lower value 0.983 | S. cerevisiae deletion strains, locus YNR049C, strain mso1, stronger effect = lower value 1 | S. cerevisiae deletion strains, locus YNR052C, strain pop2, stronger effect = lower value 0.999 | S. cerevisiae deletion strains, locus YOL006C, strain TOP1, stronger effect = lower value 1.03 | S. cerevisiae deletion strains, locus YOL012C, strain htz1 0.778 | S. cerevisiae deletion strains, locus YOL147C, strain pex11, stronger effect = lower value 1 | S. cerevisiae deletion strains, locus YOR001W, strain rrp6, stronger effect = lower value 0.976 | S. cerevisiae deletion strains, locus YOR061W, strain CKA2, stronger effect = lower value 1.01 | S. cerevisiae deletion strains, locus YOR069W, strain VPS5, stronger effect = lower value 1.01 | S. cerevisiae deletion strains, locus YOR070C, strain gyp1, stronger effect = lower value 0.998 | S. cerevisiae deletion strains, locus YOR080W, strain dia2, stronger effect = lower value 1.01 | S. cerevisiae deletion strains, locus YOR083W, strain WHI5, stronger effect = lower value 0.969 | S. cerevisiae deletion strains, locus YOR106W, strain vam3, stronger effect = lower value 0.983 | S. cerevisiae deletion strains, locus YOR136W, strain idh2, stronger effect = lower value 0.994 | S. cerevisiae deletion strains, locus YOR144C, strain elg1, stronger effect = lower value 0.991 | S. cerevisiae deletion strains, locus YOR184W, strain ser1, stronger effect = lower value 1 | S. cerevisiae deletion strains, locus YOR231W, strain MKK1, stronger effect = lower value 0.981 | S. cerevisiae deletion strains, locus YOR265W, strain rbl2, stronger effect = lower value 0.997 | S. cerevisiae deletion strains, locus YOR270C, strain vph1, stronger effect = lower value 1.01 | S. cerevisiae deletion strains, locus YOR290C, strain snf2, stronger effect = lower value 0.983 | S. cerevisiae deletion strains, locus YOR316C, strain cot1, stronger effect = lower value 0.99 | S. cerevisiae deletion strains, locus YPL051W, strain arl3, stronger effect = lower value 0.991 | S. cerevisiae deletion strains, locus YPL055C, strain LGE1, stronger effect = lower value 1.03 | S. cerevisiae deletion strains, locus YPL078C, strain atp4, stronger effect = lower value 0.968 | S. cerevisiae deletion strains, locus YPL106C, strain sse1, stronger effect = lower value 1.01 | S. cerevisiae deletion strains, locus YPL240C, strain hsp82, stronger effect = lower value 1 | S. cerevisiae deletion strains, locus YPL241C, strain CIN2, stronger effect = lower value 1.01 | S. cerevisiae deletion strains, locus YPL256C, strain CLN2, stronger effect = lower value 0.948 | S. cerevisiae deletion strains, locus YPR119W, strain clb2, stronger effect = lower value 0.993 | S. cerevisiae deletion strains, locus YPR141C, strain kar3, stronger effect = lower value 0.98 | S. cerevisiae deletion strains, locus YPR163C, strain tif3, stronger effect = lower value 0.989 | S. cerevisiae deletion strains, locus YPR167C, strain met16, stronger effect = lower value 0.986 | S. cerevisiae deletion strains, strain wtn01, stronger effect = lower value 1.02 | S. cerevisiae strains, strain wild type, stronger effect = lower value 1.01
